Values joined by “and” are separate entries in the source; they are usually repeats but may differ in a detail not shown here. Identical values can stand only once. Results filed as inconclusive are left out. A structure can be active in one record and inactive in another. A number with no mark means an inactive call. Calls come from the whole dose curve; as a rule, active = well fitted inhibition curve with a large enough effect; inconclusive = small, poorly fitted or top-dose-only effect; inactive = flat fitted curve, though single readings scatter. Where a SMILES comes first, the peptide text is derived from it. Bridges are numbered along the chain shown (N, C = ends). [ ]: non-standard residue; d: D form. The star is where a group is joined. X2 = CC[C@H](C)CCCCC(=O)*; Orn = NCCC[C@H](N)C(=O)O; Dab = NCC[C@H](N)C(=O)O; Mpa = O=C(O)CCS
Assay: Drug repurposing screens with cells derived from glioblastoma tumor samples (AID 1345199); note: nearly all actives have a fitted effect of over 40% in size
Conditions: GBM patient neurospheres viability, ATP luminescence, 48 h; at 45.9 µM (top of the series); tumour line B
Method in brief: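 Four patient lines of CD133+ GBM neurospheres were screened at several concentrations; hits were retested in those lines plus three slower-growing GBM lines, using 48-hour treatment and ATP-based viability.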
% is set by controls: 0 for no effect and ±100 for the full control effect.

Row | SMILES | activity, negative = cell killing
1 | CCC(CN)CC(C)CCNCC(O)CNCC(C)CC(CC)CN (stereo not drawn) | -0.989%
2 | C=C1CC2C3CCC4=CC(=O)C=C[C@]4(C)[C@@]3(F)[C@@H](O)C[C@]2(C)[C@@]1(O)C(=O)COC(C)=O (stereo partly drawn) | -0.0683%
3 | O=C1O[C@H]2[C@H](O)[C@@H]1OC(O)[C@H]2O (stereo partly drawn) | -7.22%
4 | O=C(Cn1cnnn1)N[C@@H]1C(=O)N2C(C(=O)O)=C(CSc3nncs3)CS[C@H]12 | -3.62% and -9.64%
5 | CN1CC(O)c2cc(N=NC(N)=O)c(O)cc21 (stereo not drawn) | -10.8%
6 | O=C(Nc1ccc(/C=C/c2ccc(NC(=O)c3cc(S(=O)(=O)O)c4cccnc4c3O)cc2S(=O)(=O)O)c(S(=O)(=O)O)c1)c1cc(S(=O)(=O)O)c2cccnc2c1O | -15.1%
7 | COc1ccc(CNCC(O)COc2ccc3[nH]c(=O)ccc3c2)cc1OC (stereo not drawn) | -3.95%
8 | O=C(O)[C@@H](O)[C@H](O)[C@H](O)[C@@H](O)C(=O)O (tested in a mixture with another compound) | -6.98%
9 | CC(=O)O[C@H]1CC[C@@]2(C)C(=CC[C@H]3[C@@H]4CC[C@H](C(C)=O)[C@@]4(C)CC[C@@H]32)C1 | -9.15%
10 | CC(C)(S)C(=O)N[C@@H](CS)C(=O)O | -12.3% and -6.78%
11 | O=c1[nH]cnc2[nH]cc(CN3CCCCC3)c12 | -5.2%
12 | O=C(O)c1ccccc1[O-].O=C(O)c1ccccc1[O-].[Zn+2] | -5.99%
13 | CCC(=O)OCC(=O)[C@@]1(OC(=O)CC)[C@H](C)C[C@H]2[C@@H]3CCC4=CC(=O)C=C[C@]4(C)[C@@]3(F)[C@@H](O)C[C@@]21C | -7.21%
14 | CN[C@@H]1CCc2[nH]c3ccc(C(N)=O)cc3c2C1 | -9.15%
15 | CN(C)Cc1ccccc1 | -9.24%
16 | COc1ccc(C(=O)Nc2ccccc2CCC2CCCCN2C)cc1 (stereo not drawn) | -11.1%
17 | CCCCCCCCCCCCCCCC(=O)OC/C=C(C)/C=C/C=C(C)/C=C/C1=C(C)CCCC1(C)C | -7.71%
18 | O=C(O)CC(O)(CC(=O)O)C(=O)O | -4.79%
19 | CCCCC(=O)O | -3.62% and -8.26%

Row | SMILES | activity, negative = cell killing
20 | CN(C(=O)CO)c1c(I)c(C(=O)NCC(O)CO)c(I)c(C(=O)NCC(O)CO)c1I (stereo not drawn) | -7.14%
21 | CC(=O)OCC(=O)[C@@]1(O)[C@H](C)C[C@H]2[C@@H]3C[C@H](F)C4=CC(=O)C=C[C@]4(C)[C@H]3[C@@H](O)C[C@@]21C | 1.71%
22 | C[C@]12CC[C@@H]3c4ccc(OS(=O)(=O)O)cc4CC[C@H]3[C@@H]1CCC2=O | -10.8%
23 | COc1cc(C[C@@H]2NCCc3cc(O)c(O)cc32)cc(OC)c1OC | 13.6%
24 | CCCCCCCCCC(=O)O | -8.75%
25 | C=Cc1ccccc1 | -11.1%
26 | CC[C@H](C)CCCCC(=O)N[C@@H](CCN)C(=O)N[C@H](C(=O)N[C@@H](CCN)C(=O)N[C@H]1CCNC(=O)[C@H]([C@@H](C)O)NC(=O)[C@H](CCN)NC(=O)[C@H](CCN)NC(=O)[C@H](CC(C)C)NC(=O)[C@@H](CC(C)C)NC(=O)[C@H](CCN)NC1=O)[C@@H](C)O (X2-[Dab]T[Dab][Dab][Dab][dL]L[Dab][Dab]T; lactam 4-C) | 6.46%
27 | CC(C)(C)NC(=O)[C@H]1CC[C@H]2[C@@H]3CC=C4C=C(C(=O)O)CC[C@]4(C)[C@H]3CC[C@]12C | -3.87%
28 | CCOc1ccc(N=C(C)Nc2ccc(OCC)cc2)cc1 | -12.2%
29 | COc1ccc(CCNCC(O)COc2cccc(C)c2)cc1OC (stereo not drawn) | -28.4%
30 | C=CS(=O)(=O)O | -2.55%
31 | Cc1ccc(C2(O)CCN(CCCC(=O)c3ccc(F)cc3)CC2)cc1 | -26.3%
32 | C[C@@H]1C[C@H]2C3C[C@H](F)C4=CC(=O)C=CC4(C)[C@@]3(F)[C@@H](O)CC2(C)[C@@]1(O)C(=O)COC(=O)C(C)(C)C (stereo partly drawn) | -6.93%
33 | O=C(OCCO)c1ccccc1O | -4.1%
34 | c1cnc2cc3c(cc2n1)[C@@H]1CNC[C@H]3C1 | 5.48%
35 | COc1ccc(C2NC(=S)N3C(c4ccc(OC)c(OC)c4)NC(=S)N23)cc1OC (stereo not drawn) | -19.2%
36 | CCOc1ccc(C[C@H]2NC(=O)CCSSC[C@@H](C(=O)N3CCC[C@H]3C(=O)N[C@@H](CCCN)C(=O)NCC(N)=O)NC(=O)[C@H](CC(N)=O)NC(=O)[C@H]([C@@H](C)O)NC(=O)[C@H]([C@@H](C)CC)NC2=O)cc1 ([Mpa][dY](Et)ITNCP[Orn]G-NH2; disulfide 1-6) | -9.93%
37 | CCOC(=O)Cc1cccc(-c2cc(CCCCCCc3ccc(O[C@H]4O[C@H](COC(C)=O)[C@@H](OC(C)=O)[C@H](OC(C)=O)[C@@H]4OC(C)=O)c(-c4cccc(CC(=O)OCC)c4)c3)ccc2O[C@H]2O[C@H](COC(C)=O)[C@@H](OC(C)=O)[C@H](OC(C)=O)[C@@H]2OC(C)=O)c1 | -6.7%
38 | OC(CN1CCCCC1)c1cc(-c2ccccc2)on1 (stereo not drawn) | -15.5%

Source: PubChem BioAssay (NCATS)
